The panel holds about 79,000 compounds, 15% with a hit somewhere; the sample as a whole holds those more often. No stated cut-off is given here; in the data, active means growth inhibition above about 70%; inactive means the rest.
What was measured:
[1] = NCI Yeast Anticancer Drug Screen. Data for the rad50 strain (AID 155);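 further: 0% = growth of vehicle-only cultures of the same strain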; settings: S. cerevisiae rad50 strain growth inhibition; at 50.0 µM; hits give high values
Method in brief: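 Growth of the mutant yeast was measured after compound exposure and referenced to vehicle-treated cultures.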

[2] = NCI Yeast Anticancer Drug Screen. Data for the mec2-1 strain (AID 157); settings: S. cerevisiae mec2-1 strain, at 50.0 µM, hits give high values
Method in brief: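 Readout is yeast growth inhibition, normalised to vehicle-treated controls, in the mec2-1 strain exposed to compound.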

[3] = NCI Yeast Anticancer Drug Screen. Data for the sgs1 mgt1 strain (AID 161);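 further: 0% = growth of cultures given vehicle only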; settings: S. cerevisiae sgs1 mgt1 strain, at 50.0 µM, hits give high values
Method in brief: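 Percent growth inhibition was derived by comparing compound-exposed mutant yeast with vehicle-exposed cultures. The strain carries alterations in DNA damage repair.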

[4] = NCI Yeast Anticancer Drug Screen. Data for the cln2 rad14 strain (AID 165);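 further: 0% = growth equal to vehicle treated cultures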; settings: S. cerevisiae cln2 rad14 strain, at 50.0 µM, hits give high values
Method in brief: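 Relative to vehicle controls, growth inhibition of compound-treated cln2 rad14 yeast was recorded.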

[5] = NCI Yeast Anticancer Drug Screen. Data for the bub3 strain (AID 167); settings: S. cerevisiae bub3 mutant strain, at 50.0 µM, hits give high values
Method in brief: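 Whole-cell yeast assay. The mutant strain was incubated with compounds, and growth inhibition was determined by comparison with vehicle-treated cells.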

[6] = NCI Yeast Anticancer Drug Screen. Data for the mlh1 rad18 strain (AID 175); settings: S. cerevisiae mlh1 rad18 strain growth inhibition; at 50.0 µM; hits give high values
Method in brief: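 Test agents were incubated with a yeast strain of defined genotype (DNA damage repair defect). Inhibition of growth was derived by comparison with vehicle-exposed cultures.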

Measured: growth inhibition

COCC1OCCN1C (stereo unspecified)
inactive: [1] 12.7% | [2] 7.75% | [3] -10% | [4] 17.4% | [5] 5.65% | [6] -32.1%

CC(=O)Nc1ccc(/C=C/c2ccc(N=C=S)c(S(=O)(=O)O)c2)c(S(=O)(=O)O)c1
inactive: [1] 9.5% | [2] -4.4% | [3] -19% | [4] 10.1% | [5] 1.4% | [6] -13.5%

Cc1ccc(NC(=O)N2CC2C)cc1NC(=O)N1CC1C (stereo unspecified)
inactive: [1] 2.4% | [2] 5.55% | [3] -7.05% | [4] 17.3% | [5] 6.9% | [6] -9.45%

O=S(=O)(N1CCCCC1)N1CCCCC1
inactive: [1] 2.3% | [2] -0.85% | [3] 0.85% | [4] 8.85% | [5] 10.2% | [6] -2.4%

CCOC(=O)CCCCCCCCC(=O)Nc1ccc(-n2[nH]c(=O)cc2C)cc1
inactive: [1] -2.6% | [2] -31% | [3] -27.6% | [4] 6.95% | [5] -4.1% | [6] -3.3%

Cc1cc(O)c(C(C)C)cc1N=O
inactive: [1] 22.2% | [2] -7.25% | [3] 18.5% | [4] 16.6% | [5] -15.6% | [6] 6.35%

O=C1NC(=O)c2ccc(Br)c3cccc1c23
inactive: [1] 17.9% | [2] 18.9% | [3] 16.1% | [4] 21.6% | [5] 19.9% | [6] 1.75%

O=C(O)CCCc1ccc2c(c1)-c1ccccc1S2=O (stereo unspecified)
inactive: [1] 0.65% | [2] 3.8% | [3] 1.25% | [4] -3.6% | [5] -4% | [6] 13.1%

O=C(c1ccccc1)C1(Br)CCCCC1
inactive: [1] -2.1% | [2] 11.7% | [3] 19.8% | [4] -8.8% | [5] 15% | [6] 15.9%

COc1ccc(/C=C/c2cc(O)cc(OC3OC(CO)C(O)C(O)C3O)c2)cc1O (stereo unspecified)
inactive: [1] -2.4% | [2] 10.5% | [3] -5.5% | [4] 7.55% | [5] 8.7% | [6] 10.8%

N/C([S-])=N/N=c1\c(O)c(O)\c1=N/N=C(/N)[S-].[Cu+2]
inactive: [1] -8.6% | [2] -6.6% | [3] -7% | [4] -2.7% | [5] -10.3% | [6] -12.7%

O=C1NCCCCC1CC/C=C/c1ccccc1 (stereo unspecified)
inactive: [1] -13.7% | [2] -23.2% | [3] -3.7% | [4] -9.6% | [5] 32.5% | [6] -5.85%

Oc1ccc2c(c1)c1ccccc1c1ncccc21
inactive: [1] 46% | [2] 3.4% | [3] 43.6% | [4] 3.7% | [5] 9.35% | [6] 49%

CCOC(=O)c1c(C(=O)Nc2ccccc2)c(-c2ccccc2)n(NC(=O)c2cccc(Cl)c2)c1C
inactive: [1] 18.1% | [2] 10.3% | [3] 3.9% | [4] 7.2% | [5] -4.85% | [6] 21.5%

Cc1cc2c3ccccc3n(C)c2c2c1C(=O)C=CC2=O
inactive: [1] 6.5% | [2] 20.4% | [3] 20.9% | [4] 3.1% | [5] -7.35% | [6] 55.8%

CCOC(=O)C(=CN1CCCc2ccccc21)C(=O)OCC
inactive: [1] 5.05% | [2] -17.1% | [3] 13.6% | [4] -35% | [5] 5.4% | [6] -6.15%

CCOC(=O)CN1CCC(C(=O)OCC)CC1
inactive: [1] 7.75% | [2] -27% | [3] 20.6% | [4] 12.9% | [5] -3.05% | [6] 20.8%

C/C=C/C(=O)OCCCCCCCCCCCC
inactive: [1] -41.1% | [2] -39% | [3] -18.8% | [4] -16.8% | [5] -15.6% | [6] -39.8%

COC(=O)C1(Cc2ccc3c(c2)CCC3)Cc2ccccc2C1
inactive: [1] -9.5% | [2] -25.5% | [3] -6.1% | [4] 5.2% | [5] 29.9% | [6] -9.2%

CSc1ccc(NC(=O)Nc2ccc(Nc3ccccc3)cc2)cc1
inactive: [1] -0.95% | [2] 29.8% | [3] 15.1% | [4] -11.9% | [5] 14.2% | [6] 23.3%

O=[N+]([O-])c1ccc(CSc2ncnc3c2ncn3C2OC(CO)C(O)C2O)cc1 (stereo unspecified)
inactive: [1] 10.7% | [2] 22.6% | [3] 9.5% | [4] -7.35% | [5] -4.05% | [6] -17.4%

C[S+](C)N(c1ccccc1)C(C)(C)C
inactive: [1] -10.1% | [2] -8.2% | [3] -0.45% | [4] -17.4% | [5] -22.7% | [6] -6.1%

COc1ccc(/C=N/Nc2nc3ccccc3s2)cc1
inactive: [1] 7.9% | [2] -3.15% | [3] -3.15% | [4] -41.4% | [5] 1% | [6] 25.6%

Oc1cccnc1CN1CCOCC1
inactive: [1] -3.55% | [2] -14.3% | [3] -12.6% | [4] 8.8% | [5] -6.15% | [6] 6.95%

Nc1cccc(S(=O)(=O)Nc2c(N)nc(SCC(=O)O)[nH]c2=O)c1
inactive: [1] -15% | [2] -15.8% | [3] -19.7% | [4] -9.3% | [5] 11.9% | [6] 21.6%

CCc1cccc(CC)c1N(C(C)=O)C(C)=O
inactive: [1] 8.55% | [2] -1.3% | [3] -11.7% | [4] -8.85% | [5] 19.2% | [6] 3.2%

CC1OC(c2ccccc2Cl)OC1C (stereo unspecified)
inactive: [1] 1% | [2] -2.75% | [3] -9.7% | [4] -8.5% | [5] -3.05% | [6] -11.7%

COc1ccc(C(O)C(O)(c2ccccc2)c2ccc(OC)cc2)cc1 (stereo unspecified)
inactive: [1] -6.05% | [2] -4.1% | [3] -6.3% | [4] -19.1% | [5] 19.9% | [6] -11.6%

N#Cc1ccc(/C=C/C(=O)c2ccccc2)cc1
inactive: [1] 13.4% | [2] -20.1% | [3] 5.8% | [4] 6.8% | [5] 13.9% | [6] 9.05%

NCCSSC/C=C\CSSCCN
inactive: [1] 2.65% | [2] 1.5% | [3] -24.1% | [4] 16.2% | [5] -15.8% | [6] -12.9%

COc1ccccc1NC(=O)NCCCCCCNC(=O)Nc1ccccc1OC
inactive: [1] -25.6% | [2] -2.55% | [3] 2.1% | [4] -39.9% | [5] 0.85% | [6] 13.4%

CCCC(=O)c1ccc2c(c1)CCc1cc(O)ccc1-2
inactive: [1] 13.8% | [2] 1.35% | [3] 12.3% | [4] -5.05% | [5] 23.4% | [6] 1.6%

O=C(CCCN1CCC(Nc2ccccc2)(c2nnnn2C2CCCCC2)CC1)c1ccc(F)cc1
inactive: [1] -7.05% | [2] -16.2% | [3] 0.3% | [4] 11.1% | [5] 1.25% | [6] 7.15%

O=C(O)C1CCOCC1
inactive: [1] 9.9% | [2] 0.7% | [3] 2.35% | [4] 4% | [5] 15.2% | [6] -0.4%

CC(C)CC(Br)C(=O)NCC(=O)NCC(=O)O (stereo unspecified)
inactive: [1] 32.3% | [2] -17.1% | [3] -5.35% | [4] 7.95% | [5] 2.85% | [6] -8.95%

CC(C)(C)NC(=O)Nc1nccs1
inactive: [1] 7.8% | [2] -7.9% | [3] -6.2% | [4] -86.5% | [5] -3.9% | [6] 9.85%

c1ccc(CNCc2ccccc2)cc1
inactive: [1] -2.65% | [2] 3.8% | [3] -37.8% | [4] -35.1% | [5] 18.6% | [6] 1.05%

CC1(C)O[C@H]2Cn3c(c(C#N)c4ccccc43)[C@H]2O1
inactive: [1] 11.2% | [2] -38.4% | [3] 15.8% | [4] -11.1% | [5] 42.1% | [6] -21.2%

NC(=O)C1C=CN(Cc2ccccc2)C=C1
inactive: [1] -5.2% | [2] 7.45% | [3] -0.65% | [4] -12.8% | [5] 23.4% | [6] 7.3%

O=C1C(=O)c2ccccc2C(O)=C1CC=C(Cl)Cl
inactive: [1] -3.9% | [2] 5.5% | [3] -5.6% | [4] -33.1% | [5] 29.9% | [6] -33.6%

Oc1ccccc1CN1CCOCC1 (tested in a mixture with another compound)
inactive: [1] -2.7% | [2] -7.05% | [3] 6.95% | [4] -46.2% | [5] 0.2% | [6] -6.25%
